KB-3-1 cytotox: KB-3-1 parental cell cytotoxicity; KB-3-1 viability, CellTiter-Glo ATP luminescence, 72 h; Potency, µM (highest dose often 46.1 µM), most hits filed as cytotoxic; 1.4% of 400,000 active; further: nearly all actives have a fitted effect of over 60% in size
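KB-3-1 cells, DMEM (no phenol red) + 10% FBS; compound by pin transfer, 72 h, 37 °C. Readout: CellTiter-Glo luminescence after 10 min. Data normalized, curve-fitted.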
HT1080NT lethal: kills 2HG-producing HT-1080-NT fibrosarcoma cells. 1.6% of 360,000 active. HT-1080-NT fibrosarcoma viability, CellTiter-Glo ATP luminescence, 48 h. Potency, µM (top dose mostly 46.1 µM), usual class: cytotoxic;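 further: NT is the 2HG producing partner of a matched IDH1 knockdown line; nearly all actives have a fitted effect of over 55% in size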
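Luminescent CellTiter-Glo readout after 48 hours of compound exposure at 37 degrees C defined viability of HT-1080-NT cells. Activity was normalized to DMSO wells and cell-free media wells; concentration-response curves were fitted and assigned curve classes.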
HT1080 IDH1KD tx: HT-1080 IDH1 knockdown cell toxicity (counter line). HT-1080 IDH1 knockdown viability, ATP luminescence, 48 h. Potency, µM (top dose mostly 46.1 µM), usual class: cytotoxic. 2% of 360,000 active
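Luminescent ATP read-out (CellTiter-Glo, 10 min at room temperature) after 48 h compound exposure at 37 °C gave viability of IDH1-knockdown HT-1080 cells. Activity was normalised to DMSO and cell-free wells, then fitted as concentration-response curves.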
DT40 TDP1 no CPT: qHTS for Inhibitors of human tyrosyl-DNA phosphodiesterase 1 (TDP1): qHTS in cells in absence of CPT | DT40 Tdp1-/- hTDP1 cells, no CPT, ATP luminescence, 48 h | Potency, µM (top dose mostly 46.2 µM), hits mostly inhibitors | 15% of 420,000 active | AID 686978, 2013; further: nearly all actives have a fitted effect of over 55% in size
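Seeded 400 DT40-hTDP1 cells/well (vehicle DMSO, no 20 nM CPT); pinned compounds; ≥48 hr at 37 °C; CellTiter-Glo luminescence as viability measure.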
TDP1 cell CPT: growth inhibition of DT40 Tdp1-/-;hTDP1 cells with camptothecin (screen for TDP1 inhibitors) | 12% of 420,000 active | chicken DT40 Tdp1-/-;hTDP1 cells + 20 nM CPT, ATP luminescence, 48 h | Potency, µM (highest dose often 46.2 µM), actives largely listed as inhibitors; further: nearly all actives have a fitted effect of over 55% in size
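Chicken DT40 Tdp1-/- cells complemented with human TDP1, 400 cells/well, exposed to compounds plus 20 nM camptothecin for at least 48 h at 37 C; viability read as ATP content by CellTiter-Glo luminescence.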
KB-V1 MDR tox: KB-V1 MDR subline cytotoxicity; KB-V1 MDR cells viability, CellTiter-Glo, 72 h; Potency, µM (series often up to 46.1 µM), usual class: cytotoxic; 3.4% of 400,000 active; further: nearly all actives have a fitted effect of over 60% in size
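Cells of the MDR subline KB-V1 are plated, dosed with compound at multiple concentrations, and incubated 72 h at 37 degrees C; CellTiter-Glo is then added and luminescence read after 10 min.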
Of the large screens only hits and unclear results are named; the others gave an inactive call. Compounds with a hit are over-represented: about 19% of the library has one in this group of screens. The call rests on the fitted dose curve; in most records, active means well fitted curve in the direction sought with a large enough effect; inconclusive means small, poorly fitted or top-dose-only effect, or another doubt; inactive means no such curve, though single readings can be large; an effect the other way counts as inactive or inconclusive.

O=C(Nc1sc2c(c1C(=O)O)CCC2)C(=O)N1CCOCC1	none
CCc1ccc(-c2c(C)sc(NC(C)=O)c2C(N)=O)cc1	DT40 TDP1 no CPT 23.1µM, TDP1 cell CPT inconclusive
Cc1ncc2c(c1CNC(=O)/C=C/c1cccs1)CCN(C(=O)c1c(C)noc1C)C2	none (no result: KB-3-1 cytotox, HT1080NT lethal, HT1080 IDH1KD tx, KB-V1 MDR tox)
CC(=O)Nc1ccc(-c2csc(NC(=O)CCNC(=O)c3ccco3)n2)cc1	DT40 TDP1 no CPT inconclusive, KB-V1 MDR tox inconclusive
COCc1nc2oc3ccc(F)cc3c(=O)c2cc1C(=O)OC	none
CCOC(=O)c1c(C)oc2nc(C)nc(NCc3cccc(Cl)c3)c12	DT40 TDP1 no CPT 20.6µM, TDP1 cell CPT inconclusive (no result: HT1080NT lethal, HT1080 IDH1KD tx)
Cc1sc2ncnc(SCC(=O)NC3CC3)c2c1C	KB-V1 MDR tox 20.6µM
CC(=O)Nc1cccc(-c2ccnc3c2CC(C(=O)Nc2cccnc2)O3)c1 (stereo unspecified)	DT40 TDP1 no CPT inconclusive
CS(=O)(=O)Nc1cccc(NC(=O)C2Cc3c(-c4cccc(C(N)=O)c4)ccnc3O2)c1 (stereo unspecified)	none
COC(=O)[C@@]12C[C@@H](CC(=O)NCCc3ccccc3OC)C(=O)N(Cc3ccc4c(c3)OCO4)C1=CCC(C)(C)C2	HT1080NT lethal inconclusive, HT1080 IDH1KD tx inconclusive, DT40 TDP1 no CPT inconclusive, TDP1 cell CPT inconclusive, KB-V1 MDR tox inconclusive
CCCCNc1c(-c2ccc(-c3ccc(OC)cc3)c(OC)c2)nc2ccccn12	KB-3-1 cytotox inconclusive, DT40 TDP1 no CPT 13µM, TDP1 cell CPT 18.4µM, KB-V1 MDR tox inconclusive
C/C(=N\Nc1cc(N2CCOCC2)ncn1)c1ccc(O)cc1	DT40 TDP1 no CPT inconclusive, TDP1 cell CPT 8.2µM
CCOC(=O)c1c(C)oc2nc(C)nc(NCc3ccc(OC)cc3)c12	DT40 TDP1 no CPT inconclusive, TDP1 cell CPT inconclusive (no result: HT1080NT lethal, HT1080 IDH1KD tx)
CCCCCCCCCCCCCCCC[n+]1ccc(/C=N/O)cc1	KB-3-1 cytotox 2.91µM, HT1080NT lethal 20.6µM, HT1080 IDH1KD tx 23.1µM, DT40 TDP1 no CPT 1.64µM, TDP1 cell CPT 1.64µM
COc1ccc(-c2oc3ncnc(N)c3c2-c2ccccc2)cc1	DT40 TDP1 no CPT inconclusive
CC(C)(C)NC(=S)NCc1ccncc1	none
CC(C)(C)c1ccc(C(=O)Nc2ccc(C=C(C#N)C#N)cc2)cc1	KB-3-1 cytotox inconclusive, HT1080NT lethal inconclusive, HT1080 IDH1KD tx inconclusive, DT40 TDP1 no CPT 11.6µM, TDP1 cell CPT 16.4µM, KB-V1 MDR tox inconclusive
O=C1C=CC(=O)N1c1ccc(-c2nc3ccccc3o2)cc1	HT1080 IDH1KD tx inconclusive, DT40 TDP1 no CPT 1.6µM, TDP1 cell CPT 1.8µM
O=C1CS(=O)(=O)c2ccccc2N1	none
CN1CCc2c(sc(NC(=O)C3CCN(S(=O)(=O)c4cccs4)CC3)c2C(N)=O)C1	none
COc1cccc(-c2nc(S(=O)(=O)c3ccccc3)c(N3CCC(C)CC3)o2)c1	DT40 TDP1 no CPT 8.2µM, TDP1 cell CPT inconclusive, KB-V1 MDR tox inconclusive (no result: HT1080NT lethal, HT1080 IDH1KD tx)
CN(Cc1ccccc1)C(=O)COC(=O)Cc1ccc(Cl)cc1	KB-3-1 cytotox inconclusive, KB-V1 MDR tox inconclusive
CCCNC(=O)c1cc(C2CCCN(C(=O)c3ccc4ccccc4c3)C2)on1 (stereo unspecified)	DT40 TDP1 no CPT 23.1µM, TDP1 cell CPT 18.4µM
O=C(NC(=S)NC1CCSC1=O)c1cccs1 (stereo unspecified)	DT40 TDP1 no CPT 29.1µM
Cc1nc([N+](=O)[O-])c(Sc2nc3ccccc3[nH]2)n1Cc1ccccc1	DT40 TDP1 no CPT 12µM, TDP1 cell CPT 8.2µM
Cc1cccc(N2CCN(S(=O)(=O)c3c(C(=O)N4CCC(C)CC4)c(C)n(C)c3C)CC2)c1C	DT40 TDP1 no CPT 23µM (no result: KB-3-1 cytotox, HT1080NT lethal, HT1080 IDH1KD tx, KB-V1 MDR tox)
CCOC(=O)c1c(C)nc2ccc(Cl)cc2c1-c1ccccc1	HT1080 IDH1KD tx inconclusive, DT40 TDP1 no CPT inconclusive
